Data as given in PubChem BioAssay (NCI).
About 83,000 compounds went through this panel and 20% of them were active in at least one assay; those are over-represented in the sample as a whole.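 Negative percent growth values reflect cell death: -40 means 40% of the cells present at the start died, and -100 means all died.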 Unmarked numbers belong to inactive results. Activity calls are given as the source filed them. The calls were made as follows: active = growth percent below 10; inactive = the rest.

Legend:
Test in all cases: NCI-60 one-dose screen, 48 h (100 = growth as untreated, 0 = no growth, -100 = all killed)
Settings in all cases: 10 µM unless noted
NCI-H23 lung = test system: NCI-H23 lung
NCI-H226 lung = test system: NCI-H226 lung
NCI-H322M lung = test system: NCI-H322M lung
HOP-62 NSCLC = test system: HOP-62 NSCLC
NCI-H460 lung = test system: NCI-H460 lung
HOP-92 NSCLC = test system: HOP-92 NSCLC
NCI-H522 lung = test system: NCI-H522 lung
A549/ATCC NSCLC = test system: A549/ATCC NSCLC
786-0 renal = test system: 786-0 renal
COLO 205 colon = test system: COLO 205 colon
DU-145 prostate = test system: DU-145 prostate
K-562 leukemia = test system: K-562 leukemia
MALME-3M melanoma = test system: MALME-3M melanoma
MDA-MB-231 breast = test system: MDA-MB-231 breast
RXF 393 renal = test system: RXF 393 renal
SF-268 CNS = test system: SF-268 CNS
SF-295 CNS = test system: SF-295 CNS
SF-539 CNS = test system: SF-539 CNS
UACC-257 melanoma = test system: UACC-257 melanoma
M14 melanoma = test system: M14 melanoma

SMILES | growth (NCI-H23 lung) | growth (NCI-H226 lung) | growth (NCI-H322M lung) | growth (HOP-62 NSCLC) | growth (NCI-H460 lung) | growth (HOP-92 NSCLC) | growth (NCI-H522 lung) | growth (A549/ATCC NSCLC) | growth (786-0 renal) | growth (COLO 205 colon) | growth (DU-145 prostate) | growth (K-562 leukemia) | growth (MALME-3M melanoma) | growth (MDA-MB-231 breast) | growth (RXF 393 renal) | growth (SF-268 CNS) | growth (SF-295 CNS) | growth (SF-539 CNS) | growth (UACC-257 melanoma) | growth (M14 melanoma)
Cc1nc(S(=O)(=O)c2ccccc2)c(S(=O)(=O)Cc2ccc([N+](=O)[O-])cc2)o1 | 103% | 88% | 100% | 88.4% | 98.5% | 83.1% | 68.8% | 97.6% | 89.1% | 112% | 91.3% | 80.1% | 95.2% | 98.1% | 93.2% | 89.2% | 114% | 104% | 85.4% | 86.3%
COc1nc2ccc(C)cc2cc1-c1nc2c(cnn2-c2ccc(Br)cc2)c(=O)[nH]1 | 44.9% | 57.5% | 72.7% | 45.5% | 27.1% | 51.6% | 3.48% (active) | 57.7% | 41.5% | 74.2% | 53.4% | 16% | 73% | 76.1% | 15.9% | 49.6% | 26.7% | 12.1% | 47.4% | 27.7%
S=C(c1cccs1)N1CCN(c2cccc(Cl)c2)CC1 | 99.2% | 92.7% | 122% | 102% | 105% | 81.7% | 81.1% | 87.6% | 85.4% | 107% | 98.3% | 93.5% | 80.9% | 92.5% | 100% | 104% | 111% | 99.8% | 105% | 99.4%
COc1cc(C(=O)/C=C/c2c(Cl)nc3sccn23)cc(OC)c1OC | 91.8% | 92% | 77.3% | 83.3% | 87.1% | 57.3% | 61.8% | 83% | 91.6% | 104% | 83.8% | 37.6% | 91.9% | 77.2% | 79.5% | 77.8% | 112% | 86.5% | 71.3% | 79.4%
CN(C)c1ccc(/C=N\Nc2cc(=O)[nH]c3ccc(Cl)cc23)cc1 | 82.8% | 75% | 99.2% | 91.8% | 102% | 82.2% | 86.1% | 96.6% | 102% | 112% | 123% | 91.8% | 122% | 91.5% | 105% | 99.5% | 98% | 101% | 98.1% | 94.5%
C#C[C@]1(O)CC[C@H]2[C@@H]3CC=C4c5sc(Nc6cc(F)ccc6F)nc5CC[C@]4(C)[C@H]3CC[C@@]21C | 4.23% (active) | 49% | 50.9% | 0.529% (active) | -54.4% (active) | 13.1% | 1.36% (active) | 56.7% | -71.9% (active) | 8.29% (active) | -30.6% (active) | 4.14% (active) | -19.9% (active) | -20.6% (active) | -58.5% (active) | 0.557% (active) | -41.9% (active) | -88.7% (active) | 0.483% (active) | -22.1% (active)
COc1nc2ccccc2cc1-c1nc2c(cnn2-c2ccc(Br)cc2)c(=O)[nH]1 | 25.2% | 39.7% | 36.5% | 24.4% | 13.6% | 39% | 2.63% (active) | 39.9% | 15.5% | -50.2% (active) | 24.5% | 16.3% | 52.6% | 66.9% | -7.26% (active) | 41.3% | 16.9% | -31.7% (active) | 46.9% | -7.56% (active)
O=CN(SSN(C=O)C1CCCCC1)C1CCCCC1 | 115% | 91.9% | 110% | 95.4% | 125% | 135% | -25.1% (active) | 119% | 105% | 113% | 115% | 52.3% | 73.9% | 102% | 12.4% | 103% | 105% | 102% | 124% | 92.7%
c1ccc2c(-c3nc(-c4c[nH]c5ccncc45)cs3)c[nH]c2c1 | 74.4% | 78.5% | 79.1% | 49.3% | -26.4% (active) | 49.2% | 56.3% | 34.5% | 64.9% | -77.8% (active) | 44.5% | -32% (active) | -48.8% (active) | 12.7% | 74.9% | 68.5% | 50.2% | 53% | 96.1% | -69.7% (active)
COc1ccc(/C=N/Nc2cc(=O)[nH]c3ccc(C)cc23)cc1 | 70% | 81.5% | 86.8% | 86.3% | 103% | 88% | 75.2% | 91.3% | 105% | 106% | 105% | 79.5% | 114% | 126% | 95.4% | 115% | 96.2% | 101% | 105% | 86.3%
NCCNc1nc2ccccc2c2c(=O)c3cc(F)ccc3sc12 | 84.9% | 96% | 72.6% | 76.5% | 12.2% | 59.1% | 79.4% | 66.1% | 73.5% | -1% (active) | 65.9% | 1.61% (active) | 96.2% | 33.7% | 77.8% | 66.9% | 102% | 82.7% | 103% | 77.4%
COc1ccc(OC)c(/C=C/c2nnc(Nc3ccccc3)o2)c1 | 97.3% | 89.7% | 99.6% | 106% | 97.2% | 62.5% | 82.3% | 96.5% | 87.4% | 129% | 93.3% | 83.2% | 116% | 95% | 93.6% | 98.5% | 91.1% | 103% | 117% | 110%
Cc1nc2nc(SCC(=O)O)[nH]c2c(=O)[nH]1 | 98.8% | 101% | 105% | 96.7% | 104% | 95.3% | 78.6% | 86.6% | 104% | 109% | 113% | 94.9% | 112% | 110% | 109% | 108% | 97.9% | 97.6% | 96.7% | 102%
CN1CCN(c2ccc(-c3cnc4c(-c5csc6ccccc56)cnn4c3)cc2)CC1 | 14.3% | -5.69% (active) | 10.2% | -35.2% (active) | -78.2% (active) | 0.36% (active) | -60.8% (active) | -76.9% (active) | -68.5% (active) | -80.9% (active) | 9.16% (active) | 3.45% (active) | -70.1% (active) | -25.3% (active) | -66.4% (active) | -15.8% (active) | -49.7% (active) | -86.4% (active) | -76.3% (active) | -71.8% (active)
Cc1ccc2sc3c(NCCCN)nc4ccccc4c3c(=O)c2c1 | 79.9% | 93.5% | 69.2% | 69.1% | -54.2% (active) | 44.8% | 59.4% | 43.5% | 76.7% | -42.9% (active) | 15.4% | -37.7% (active) | 104% | -14.6% (active) | 71.4% | 65.1% | 88% | 58% | 101% | 15%
CCOC(=O)Nc1ccc(C(=O)/C=C/c2ccccc2)cc1 | 95% | 79.2% | 100% | 90.2% | 91.3% | 70.2% | 106% | 54.4% | 87.1% | 127% | 86.4% | 24.2% | 103% | 95.9% | 36.8% | 93.8% | 106% | 67.9% | 115% | 79.2%
